Assay results taken from PubChem BioAssay AID1159580 (chemical genetic matrix, 2015).
The campaign covered roughly 5,500 compounds. About 2,000 (36%) were called active. Another 18% or so got no clear call; they are omitted. Rule as the data show it: active = normalized growth mostly below about 0.91 (no sharp cut-off); inconclusive = no clear call, values can overlap the other calls; inactive = mostly above about 0.92. The list shows a part of the results.

Assay: chemical genetic growth profiling, strain panel (AID 1159580);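 also: tested at 20 µM; growth read once vehicle control cultures reached saturation at 30 °C; 1 = growth at the plate median or of vehicle wells; lower values mean less growth of the strain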
Conditions: growth OD
[1] = S. cerevisiae deletion strains, locus YDL101C, strain DUN1, active compounds read low
[2] = S. cerevisiae deletion strains, locus YHR030C, strain SLT2, active compounds read low
[3] = S. cerevisiae deletion strains, locus YAL013W, strain DEP1, active compounds read low
[4] = S. cerevisiae deletion strains, locus YDR150W, strain NUM1, active compounds read low
[5] = S. cerevisiae deletion strains, locus YJR075W, strain HOC1, active compounds read low
[6] = S. cerevisiae deletion strains, locus YPL055C, strain LGE1, active compounds read low

Measured: normalized growth

Cc1ccc2nc(-c3ccc([N+](=O)[O-])o3)oc(=O)c2c1
inactive: S. cerevisiae deletion strains, strain NNK1, active compounds read low 0.93
active: S. cerevisiae deletion strains, locus YAR019C, strain CDC15, active compounds read low 0.0888 | S. cerevisiae deletion strains, locus YBL105C, strain PKC1, active compounds read low 0.0913 | S. cerevisiae deletion strains, locus YBR135W, strain CKS1, active compounds read low 0.193 | S. cerevisiae deletion strains, locus YBR136W, strain MEC1, active compounds read low 0.181 | S. cerevisiae deletion strains, locus YBR160W, strain CDC28, active compounds read low 0.231 | S. cerevisiae deletion strains, locus YDL017W, strain CDC7, active compounds read low 0.259 | S. cerevisiae deletion strains, locus YDL028C, strain MPS1, active compounds read low 0.595 | [1] 0.162 | S. cerevisiae deletion strains, locus YDL214C, strain PRR2, active compounds read low 0.1 | S. cerevisiae deletion strains, locus YDR226W, strain ADK1, active compounds read low 0.361 | S. cerevisiae deletion strains, locus YDR477W, strain SNF1, active compounds read low 0.0976 | S. cerevisiae deletion strains, locus YER123W, strain YCK3, active compounds read low 0.14 | S. cerevisiae deletion strains, locus YER133W, strain GLC7, active compounds read low 0.116 | S. cerevisiae deletion strains, locus YFL009W, strain cdc4, active compounds read low 0.37 | S. cerevisiae deletion strains, locus YFL029C, strain CAK1, active compounds read low 0.124 | S. cerevisiae deletion strains, locus YFR019W, strain FAB1, active compounds read low 0.112 | S. cerevisiae deletion strains, locus YFR028C, strain CDC14, active compounds read low 0.149 | S. cerevisiae deletion strains, locus YGR040W, strain KSS1, active compounds read low 0.109 | S. cerevisiae deletion strains, locus YGR052W, strain FMP48, active compounds read low 0.112 | S. cerevisiae deletion strains, locus YGR092W, strain DBF2, active compounds read low 0.108 | [2] 0.141 | S. cerevisiae deletion strains, locus YHR079C, strain IRE1, active compounds read low 0.139 | S. cerevisiae deletion strains, locus YHR082C, strain KSP1, active compounds read low 0.131 | S. cerevisiae deletion strains, locus YHR205W, strain SCH9, active compounds read low 0.00195 | S. cerevisiae deletion strains, locus YIL147C, strain SLN1, active compounds read low 0.52 | S. cerevisiae deletion strains, locus YJL095W, strain BCK1, active compounds read low 0.121 | S. cerevisiae deletion strains, locus YJL157C, strain FAR1, active compounds read low 0.0957 | S. cerevisiae deletion strains, locus YJR016C, strain ILV3, active compounds read low 0.376 | S. cerevisiae deletion strains, locus YJR066W, strain TOR1 (second series), active compounds read low 0.103 | S. cerevisiae deletion strains, locus YJR066W, strain TOR1, active compounds read low 0.121 | S. cerevisiae deletion strains, locus YKL048C, strain ELM1, active compounds read low 0.119 | S. cerevisiae deletion strains, locus YKL067W, strain YNK1, active compounds read low 0.138 | S. cerevisiae deletion strains, locus YKL101W, strain HSL1, active compounds read low 0.107 | S. cerevisiae deletion strains, locus YKL193C, strain SDS22, active compounds read low 0.142 | S. cerevisiae deletion strains, locus YKL203C, strain TOR2, active compounds read low 0.101 | S. cerevisiae deletion strains, locus YLR113W, strain HOG1, active compounds read low 0.157 | S. cerevisiae deletion strains, locus YLR133W, strain CKI1, active compounds read low 0.0945 | S. cerevisiae deletion strains, locus YLR403W, strain SFP1, active compounds read low 0.000914 | S. cerevisiae deletion strains, locus YML070W, strain DAK1, active compounds read low 0.12 | S. cerevisiae deletion strains, locus YMR001C, strain CDC5, active compounds read low 0.127 | S. cerevisiae deletion strains, locus YMR205C, strain PFK2 (second series), active compounds read low 0.11 | S. cerevisiae deletion strains, locus YMR277W, strain FCP1, active compounds read low 0.124 | S. cerevisiae deletion strains, locus YNL006W, strain LST8, active compounds read low 0.0975 | S. cerevisiae deletion strains, locus YNL020C, strain ARK1, active compounds read low 0.105 | S. cerevisiae deletion strains, locus YNL161W, strain CBK1, active compounds read low 0.142 | S. cerevisiae deletion strains, locus YNL183C, strain NPR1, active compounds read low 0.118 | S. cerevisiae deletion strains, locus YNL207W, strain RIO2, active compounds read low 0.12 | S. cerevisiae deletion strains, locus YNL222W, strain SSU72, active compounds read low 0.101 | S. cerevisiae deletion strains, locus YNL307C, strain MCK1 (second series), active compounds read low 0.1 | S. cerevisiae deletion strains, locus YOL078W, strain AVO1, active compounds read low 0.164 | S. cerevisiae deletion strains, locus YOL136C, strain PFK27, active compounds read low 0.19 | S. cerevisiae deletion strains, locus YOR061W, strain CKA2, active compounds read low 0.0958 | S. cerevisiae deletion strains, locus YOR119C, strain RIO1, active compounds read low 0.123 | S. cerevisiae deletion strains, locus YOR231W, strain MKK1, active compounds read low 0.127 | S. cerevisiae deletion strains, locus YOR329C, strain SCD5, active compounds read low 0.0982 | S. cerevisiae deletion strains, locus YPL031C, strain PHO85, active compounds read low 0.102 | S. cerevisiae deletion strains, locus YPL153C, strain RAD53, active compounds read low 0.136 | S. cerevisiae deletion strains, locus YPL204W, strain HRR25, active compounds read low 0.116 | S. cerevisiae deletion strains, locus YPL209C, strain IPL1, active compounds read low 0.179 | S. cerevisiae deletion strains, locus YPL256C, strain CLN2, active compounds read low 0.174 | S. cerevisiae deletion strains, locus YPR025C, strain CCL1, active compounds read low 0.119 | S. cerevisiae deletion strains, locus YPR111W, strain DBF20, active compounds read low 0.32 | S. cerevisiae deletion strains, strain TSCII, active compounds read low 0.106

COc1cc2nc(-c3cccs3)oc(=O)c2cc1OC
inactive: [3] 0.984 | S. cerevisiae deletion strains, locus YBR229C, strain ROT2, active compounds read low 0.984 | [1] 0.987 | [4] 0.908 | S. cerevisiae deletion strains, locus YEL061C, strain CIN8, active compounds read low 0.981 | S. cerevisiae deletion strains, locus YGR078C, strain PAC10, active compounds read low 0.987 | S. cerevisiae deletion strains, locus YGR229C, strain SMI1, active compounds read low 1 | [2] 0.864 | S. cerevisiae deletion strains, locus YHR087W, strain rtc3, active compounds read low 0.985 | S. cerevisiae deletion strains, locus YJL187C, strain SWE1, active compounds read low 0.999 | S. cerevisiae deletion strains, locus YJR043C, strain POL32, active compounds read low 0.978 | [5] 0.971 | S. cerevisiae deletion strains, locus YLR039C, strain RIC1, active compounds read low 0.999 | S. cerevisiae deletion strains, locus YLR058C, strain SHM2 (second series), active compounds read low 0.994 | S. cerevisiae deletion strains, locus YLR085C, strain ARP6, active compounds read low 0.936 | S. cerevisiae deletion strains, locus YLR262C, strain YPT6, active compounds read low 1.01 | S. cerevisiae deletion strains, locus YML094W, strain GIM5, active compounds read low 0.978 | S. cerevisiae deletion strains, locus YMR219W, strain ESC1, active compounds read low 0.994 | S. cerevisiae deletion strains, locus YMR263W, strain SAP30, active compounds read low 0.9 | S. cerevisiae deletion strains, locus YMR307W, strain GAS1, active compounds read low 0.945 | S. cerevisiae deletion strains, locus YNL153C, strain GIM3, active compounds read low 0.971 | S. cerevisiae deletion strains, locus YNL298W, strain CLA4 (second series), active compounds read low 0.993 | S. cerevisiae deletion strains, locus YNL322C, strain KRE1, active compounds read low 0.984 | S. cerevisiae deletion strains, locus YNR030W, strain Alg12, active compounds read low 0.983 | [6] 1.11 | S. cerevisiae deletion strains, locus YPL241C, strain CIN2, active compounds read low 0.976 | S. cerevisiae deletion strains, locus YPR135W, strain CTF4, active compounds read low 0.879 | S. cerevisiae strains, strain wild type, active compounds read low 1

CC(=O)NCCc1c[nH]c2ccccc12
inactive: [3] 1 | S. cerevisiae deletion strains, locus YAL040C, strain CLN3, active compounds read low 1.01 | S. cerevisiae deletion strains, locus YCL061C, strain MRC1 (second series), active compounds read low 1 | [4] 1 | S. cerevisiae deletion strains, locus YER002W, strain NOP16, active compounds read low 1 | [5] 1 | S. cerevisiae deletion strains, locus YNL175C, strain NOP13, active compounds read low 1.01 | S. cerevisiae deletion strains, locus YNL197C, strain WHI3, active compounds read low 1 | S. cerevisiae deletion strains, locus YNL224C, strain SQS1, active compounds read low 1.01 | S. cerevisiae deletion strains, locus YOR083W, strain WHI5 (second series), active compounds read low 1.02 | [6] 1
